PubChem BioAssay AID722 (NMMLSC, 2007)
Screen size: about 1,300 compounds; about 40 (3%) were called active. Rule as the data show it: active = inhibition above about 30%; inactive = the rest. What follows is part of a selection rich in actives, with near analogues and random picks from the rest.

These compounds were tested against fMet-Leu-Phe receptor (Homo sapiens) (UniProt P21462) (assay: FPR1 fluorescent ligand binding inhibitors, primary screen, cell-based, flow cytometry, SAR analysis (AID 722)). Conditions: FPR-expressing cells, hits give high values, concentration not given here.
Sequence of fMet-Leu-Phe receptor (Homo sapiens) (P21462 whole entry, looked up): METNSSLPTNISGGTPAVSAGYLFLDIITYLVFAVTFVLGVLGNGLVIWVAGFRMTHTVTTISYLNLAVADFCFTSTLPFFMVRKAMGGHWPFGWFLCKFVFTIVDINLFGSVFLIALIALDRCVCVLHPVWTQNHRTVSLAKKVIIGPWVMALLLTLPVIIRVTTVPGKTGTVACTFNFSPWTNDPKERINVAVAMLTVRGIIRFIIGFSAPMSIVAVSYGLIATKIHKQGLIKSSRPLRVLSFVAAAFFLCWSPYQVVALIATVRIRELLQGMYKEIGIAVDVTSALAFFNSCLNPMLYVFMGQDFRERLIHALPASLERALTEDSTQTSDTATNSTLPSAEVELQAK
For `COc1ccc(/C(O)=C2/C(=O)C(=O)N(c3ccc(C)c(Br)c3)C2c2ccc(O)cc2)cc1` (configuration not stated), the inhibition was -5.2% (inactive). `O=C(C1=C(O)C(=O)N(CCc2ccccc2)C1c1ccc(Cl)cc1)c1cccs1` (configuration not stated) was tested, and the inhibition was 77.6% (active). `Cc1ccc(N2C(=O)C(=O)/C(=C(\O)c3ccccc3)C2c2cccc(F)c2)cc1Br` (configuration not stated) was tested, and the inhibition was 30.2% (active). With `COc1ccc(/C(O)=C2/C(=O)C(=O)N(CCCn3ccnc3)C2c2ccc(O)c(OC)c2)cc1` (configuration not stated) the inhibition was -11% (inactive). With `O=c1c2cccnc2n(Cc2ccccc2F)c(=O)n1Cc1ccccc1` the inhibition was -7.5% (inactive). In the case of `Cc1onc(-c2ccccc2Cl)c1C(=O)Oc1cccc(F)c1`, the inhibition is reported as 3.6% (inactive). In the case of `CCCCCCOc1cccc(N2C(=O)C(=O)/C(=C(\O)c3ccccc3)C2c2ccc(C(C)C)cc2)c1` (configuration not stated), the inhibition is reported as -11.9% (inactive). For `CCC(C)(C(=O)NC1CCCCC1)N(Cc1cccs1)C(C)=O` (configuration not stated), the inhibition was 57.2% (active). With `CCOC(=O)Cc1c(C)nc2c(-c3ccccc3)c(-c3ccccc3)[nH]n2c1=O` the inhibition was -11.4% (inactive). With `Cc1ccccc1C(=O)N1C(=S)C(c2ccc(F)cc2)=NC12CCN(C)CC2` the inhibition was 3.3% (inactive). `COc1cccc(C2C(C(C)=O)=C(O)C(=O)N2c2ccc(C)c(Br)c2)c1` (configuration not stated) was tested, and the inhibition was -9% (inactive). In the case of `COc1ccc(-c2c(C)[nH]n3c(=O)cc(Cc4ccccc4)nc23)cc1`, the inhibition is reported as -1.1% (inactive). `O=C1C(=O)N(Cc2cccnc2)C(c2ccc(Br)cc2)/C1=C(\O)c1ccccc1` (configuration not stated) was tested, and the inhibition was -0.7% (inactive). With `CCOC(=O)c1c(NC(=O)c2ccco2)sc2c1CCC(C)C2` (configuration not stated) the inhibition was -0.4% (inactive). For `N#Cc1c(N/C(=C\C(=O)c2ccccc2)C(=O)O)sc2c1CCC2`, the inhibition was 53% (active). In the case of `Cc1ccc(/C(O)=C2\C(=O)C(=O)NC2c2ccc(C)cc2)cc1` (configuration not stated), the inhibition is reported as -7.7% (inactive). With `CCOC(=O)c1c(NC(=O)c2cc(F)c(F)cc2Cl)sc2c1CCC2` the inhibition was -9.6% (inactive). With `CCOc1ccccc1C(=O)N(Cc1cccs1)c1ccc(C)cc1` the inhibition was 5.8% (inactive). For `CC(C)CN1C(=O)c2ccccc2C(C(=O)N2CCCC2)C1c1cccs1` (configuration not stated), the inhibition was 4.5% (inactive). For `Cc1ccc(/C(O)=C2\C(=O)C(=O)N(CC3CCCO3)C2c2ccc([N+](=O)[O-])cc2)cc1` (configuration not stated), the inhibition was -3.9% (inactive). `CCC(C)(C(=O)NC1CCCCC1)N(C)C(=O)Cc1cccs1` (configuration not stated) was tested, and the inhibition was -25.1% (inactive). For `COc1ccc(-c2c(C(F)(F)F)oc3cc(OC(=O)c4ccco4)ccc3c2=O)cc1OC`, the inhibition was 43.5% (active). For `CCCCCCOc1cccc(N2C(=O)C(=O)/C(=C(\O)c3ccccc3)C2c2cccc(F)c2)c1` (configuration not stated), the inhibition was 56.3% (active). `COCCN1C(=O)C(=O)/C(=C(/O)c2ccccc2)C1c1ccc(OC)cc1OC` (configuration not stated) was tested, and the inhibition was 10.5% (inactive). For `Cc1ccc(CN(Cc2ccco2)C(=O)c2cccc(C)c2)cc1`, the inhibition was -4.5% (inactive). For `CCOc1ccc(C2/C(=C(/O)c3ccccc3)C(=O)C(=O)N2CCO)cc1` (configuration not stated), the inhibition was 1.5% (inactive). In the case of `CC(=O)C1=C(O)C(=O)N(Cc2ccco2)C1c1ccc(Br)cc1` (configuration not stated), the inhibition is reported as -1.5% (inactive). `CCCCN(Cc1ccco1)C(=O)c1noc2c1CCCCC2` was tested, and the inhibition was 0.1% (inactive). For `Cc1[nH]n2c(=O)cc(Cc3ccccc3)nc2c1-c1ccccc1`, the inhibition was 6.8% (inactive). With `COc1ccc(/C(O)=C2\C(=O)C(=O)N(CCN3CCOCC3)C2c2ccc(Br)cc2)cc1` (configuration not stated) the inhibition was 2.9% (inactive). `CC(=O)C1=C(O)C(=O)N(CCN2CCOCC2)C1c1ccc([N+](=O)[O-])cc1` (configuration not stated) was tested, and the inhibition was 5.7% (inactive). `CCOC(=O)c1c(NC(=O)C2CCCC2)sc2c1CCC(CC)C2` (configuration not stated) was tested, and the inhibition was -13.3% (inactive). In the case of `O=C1C(=O)N(c2cccnc2)C(c2ccccc2[N+](=O)[O-])/C1=C(/O)c1ccccc1` (configuration not stated), the inhibition is reported as -2.9% (inactive). For `O=C1C(=O)N(CCCN2CCOCC2)C(c2cccnc2)/C1=C(\O)c1ccccc1` (configuration not stated), the inhibition was -3.2% (inactive). For `COc1cc(C2C(C(=O)c3cc4ccccc4o3)=C(O)C(=O)N2c2nnc(C)s2)ccc1O` (configuration not stated), the inhibition was -5.6% (inactive). With `CCc1ccc(C(=O)CSc2nc3nc(C)cc(C)c3c(=O)[nH]2)cc1` the inhibition was 5.9% (inactive). `O=C(Oc1ccc2c(=O)c(Oc3ccccc3Br)c(C(F)(F)F)oc2c1)c1cccs1` was tested, and the inhibition was 37.2% (active). For `COc1ccc(OC)c(C2C(C(=O)/C=C/c3ccccc3)=C(O)C(=O)N2CCCCCC(=O)O)c1` (configuration not stated), the inhibition was -3.9% (inactive). In the case of `O=C(c1ccccc1F)N(Cc1ccco1)Cc1ccccc1F`, the inhibition is reported as 9.3% (inactive). For `CCN1CCC2(CC1)N=C(c1ccccc1)C(=S)N2C(=O)c1ccccc1`, the inhibition was 2.1% (inactive). In the case of `COc1ccc(/C(O)=C2/C(=O)C(=O)N(CCCn3ccnc3)C2c2cccc(OC)c2)cc1` (configuration not stated), the inhibition is reported as -6.1% (inactive). In the case of `CCOC(=O)c1c(NC(=O)c2cc3ccccc3o2)sc2c1CCC(C)C2` (configuration not stated), the inhibition is reported as -1.7% (inactive). With `COc1ccc(N(C(=O)c2cccnc2)S(=O)(=O)c2cccs2)cc1` the inhibition was 13% (inactive). With `CCOC(=O)c1c(NC(=O)c2cccc(F)c2)sc2c1CCCC2` the inhibition was -4% (inactive). `CCOC(=O)c1c(NC(=O)c2cccnc2)sc2c1CCC(C(C)(C)C)C2` (configuration not stated) was tested, and the inhibition was -8% (inactive). `Cc1cccc(N2C(=O)C(=O)/C(=C(/O)c3ccccc3)C2c2cccc(F)c2)c1` (configuration not stated) was tested, and the inhibition was 4.1% (inactive). `COC(=O)c1c(NC(=O)c2ccoc2C)sc(C)c1C` was tested, and the inhibition was 5.4% (inactive). For `Cc1onc(-c2c(Cl)cccc2Cl)c1C(=O)N1CCC(C)CC1`, the inhibition was 5.9% (inactive). With `Cc1cccc(C(=O)N(C(=O)c2cccc(C)c2)c2ncccn2)c1` the inhibition was -8.2% (inactive). For `CCOC(=O)c1sc(N2C(=O)C(=O)/C(=C(/O)c3ccccc3)C2c2ccc(C(C)C)cc2)nc1C` (configuration not stated), the inhibition was 7.9% (inactive). In the case of `COc1cc(C2C(C(=O)c3cc4ccccc4o3)=C(O)C(=O)N2CCCN(C)C)cc(OC)c1OC` (configuration not stated), the inhibition is reported as 14.6% (inactive). `COc1ccc(Cl)cc1N1C(=O)CSC1c1ccccc1F` (configuration not stated) was tested, and the inhibition was 4.1% (inactive). In the case of `COc1ccc(C2/C(=C(/O)c3ccccc3)C(=O)C(=O)N2Cc2ccccc2)c(OC)c1` (configuration not stated), the inhibition is reported as -11% (inactive). With `COc1ccc(C2C(C(=O)c3ccco3)=C(O)C(=O)N2CCN2CCOCC2)c(OC)c1` (configuration not stated) the inhibition was 49.5% (active). For `O=C(C1=C(O)C(=O)N(CCCn2ccnc2)C1c1cccnc1)c1ccco1` (configuration not stated), the inhibition was 33.2% (active). `O=C1C(=O)N(CCN2CCOCC2)C(c2cccs2)/C1=C(\O)c1ccc(S(=O)(=O)N2CCOCC2)cc1` (configuration not stated) was tested, and the inhibition was -1.3% (inactive). `COC(=O)c1c(NC(=O)c2cccc(Br)c2)sc2c1CCCC2` was tested, and the inhibition was -4.7% (inactive).
